Holding throughout (experiment): DAPPL (digital affinity profiling via proximity ligation, sequencing); 10 mM Tris-HCl pH 7.5, 50 mM NaCl, 1 mM DTT, 4% glycerol, room temperature, 30 min; GST-TFs on glutathione beads, 16-mer random dsDNA library, 0.1% formaldehyde crosslink after washing; high values mean tight binding
One assay has as its target T1, FEV (Homo sapiens, UniProt Q99581 1-238).
T1 sequence: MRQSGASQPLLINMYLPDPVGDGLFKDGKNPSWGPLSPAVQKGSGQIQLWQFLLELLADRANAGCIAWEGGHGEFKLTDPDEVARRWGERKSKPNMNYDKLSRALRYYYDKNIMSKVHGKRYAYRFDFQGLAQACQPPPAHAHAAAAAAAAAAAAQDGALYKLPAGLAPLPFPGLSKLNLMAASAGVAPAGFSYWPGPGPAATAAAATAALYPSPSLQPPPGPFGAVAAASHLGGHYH
Conditions: protein: recombinant; tags: N-terminal GST; dsDNA, one strand shown. A digest of the protocol:
(§1)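 GST fusions of human transcription factors were expressed in yeast and captured with glutathione beads. Once given DNA barcodes and pooled alongside a tag-only sample, they were incubated for 30 min at room temperature with 200 nmole of a random double-stranded 16-mer DNA library in Tris/NaCl/DTT/glycerol buffer, then washed, crosslinked (0.1% formaldehyde), proximity-ligated, PCR-amplified and sequenced on an Illumina NextSeq500. The binding signal of each hexamer is its read frequency for a factor divided by its frequency for the tag-only sample.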

For another assay, the target named is ETV5 (Homo sapiens, UniProt P41161 1-510). Particulars: protein: recombinant; tags: N-terminal GST; dsDNA, one strand shown. The essentials: as §1
ETV5, sequence (P41161 whole entry): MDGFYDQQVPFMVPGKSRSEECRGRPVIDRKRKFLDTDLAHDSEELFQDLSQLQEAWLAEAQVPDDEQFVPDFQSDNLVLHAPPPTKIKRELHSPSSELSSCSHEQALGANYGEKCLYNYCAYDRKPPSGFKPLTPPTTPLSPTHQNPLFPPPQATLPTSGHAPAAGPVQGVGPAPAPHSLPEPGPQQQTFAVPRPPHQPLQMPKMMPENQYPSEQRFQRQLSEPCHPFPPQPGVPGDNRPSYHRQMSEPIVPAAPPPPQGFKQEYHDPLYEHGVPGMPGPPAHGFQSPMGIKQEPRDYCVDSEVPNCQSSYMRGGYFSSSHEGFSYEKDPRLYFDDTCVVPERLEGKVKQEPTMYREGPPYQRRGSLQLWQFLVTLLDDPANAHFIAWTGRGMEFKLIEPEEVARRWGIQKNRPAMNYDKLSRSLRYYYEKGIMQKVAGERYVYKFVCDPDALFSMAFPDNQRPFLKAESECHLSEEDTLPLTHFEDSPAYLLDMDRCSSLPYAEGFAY
For a further assay, the target named is HSF1 (Homo sapiens, UniProt Q00613 1-529). Particulars: protein: recombinant; tags: N-terminal GST; chain copies: 3; dsDNA, one strand shown. A digest of the protocol: as §1
HSF1, sequence (Q00613 whole entry): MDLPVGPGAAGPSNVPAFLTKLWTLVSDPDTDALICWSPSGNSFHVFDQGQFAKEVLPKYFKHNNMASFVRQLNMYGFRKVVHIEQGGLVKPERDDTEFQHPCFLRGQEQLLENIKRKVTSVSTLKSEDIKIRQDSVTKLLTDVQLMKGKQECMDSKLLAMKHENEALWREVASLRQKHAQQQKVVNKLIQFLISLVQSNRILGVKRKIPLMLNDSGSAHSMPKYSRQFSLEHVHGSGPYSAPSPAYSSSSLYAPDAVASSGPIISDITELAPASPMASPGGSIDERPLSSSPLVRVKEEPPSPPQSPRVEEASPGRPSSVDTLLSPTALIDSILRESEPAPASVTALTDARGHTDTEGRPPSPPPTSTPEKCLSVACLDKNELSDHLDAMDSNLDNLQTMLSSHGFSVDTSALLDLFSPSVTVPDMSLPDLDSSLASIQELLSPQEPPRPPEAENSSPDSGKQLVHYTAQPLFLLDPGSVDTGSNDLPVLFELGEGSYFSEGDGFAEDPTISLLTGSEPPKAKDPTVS
The target of another assay is T2, SPIC (Homo sapiens, UniProt Q8N5J4 1-248).
T2 sequence: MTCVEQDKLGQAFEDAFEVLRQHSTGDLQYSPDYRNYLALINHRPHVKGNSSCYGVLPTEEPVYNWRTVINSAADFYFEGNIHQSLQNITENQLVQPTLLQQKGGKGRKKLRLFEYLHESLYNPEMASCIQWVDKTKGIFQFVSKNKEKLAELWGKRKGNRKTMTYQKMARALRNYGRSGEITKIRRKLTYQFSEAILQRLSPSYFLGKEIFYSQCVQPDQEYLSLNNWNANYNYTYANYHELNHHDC
Particulars: protein: recombinant; tags: N-terminal GST; dsDNA, one strand shown. The essentials: as §1

The target in the next assay is ELF4 (Homo sapiens, UniProt Q99607 1-663). Particulars: protein: recombinant; tags: N-terminal GST; dsDNA, one strand shown. A digest of the protocol: as §1
ELF4, sequence (Q99607 whole entry): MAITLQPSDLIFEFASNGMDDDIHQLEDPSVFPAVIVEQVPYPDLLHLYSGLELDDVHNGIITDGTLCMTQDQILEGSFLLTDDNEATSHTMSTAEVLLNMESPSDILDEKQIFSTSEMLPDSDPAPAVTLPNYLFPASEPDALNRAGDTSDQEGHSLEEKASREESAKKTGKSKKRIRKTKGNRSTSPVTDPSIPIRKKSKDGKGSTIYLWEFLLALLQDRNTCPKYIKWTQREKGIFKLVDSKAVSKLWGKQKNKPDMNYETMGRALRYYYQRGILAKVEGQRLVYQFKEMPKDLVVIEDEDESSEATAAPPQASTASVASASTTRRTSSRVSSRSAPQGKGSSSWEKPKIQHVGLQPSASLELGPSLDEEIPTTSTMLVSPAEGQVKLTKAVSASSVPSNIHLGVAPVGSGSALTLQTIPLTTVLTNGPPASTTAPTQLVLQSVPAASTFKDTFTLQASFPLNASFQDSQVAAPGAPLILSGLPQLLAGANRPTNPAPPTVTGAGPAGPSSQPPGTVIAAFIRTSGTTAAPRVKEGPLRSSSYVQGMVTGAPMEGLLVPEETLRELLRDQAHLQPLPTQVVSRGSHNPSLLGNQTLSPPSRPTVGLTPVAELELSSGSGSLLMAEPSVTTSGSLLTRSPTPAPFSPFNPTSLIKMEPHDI
For a further assay, the target named is T3, ELK4 (Homo sapiens, UniProt P28324-2 1-405).
T3 sequence: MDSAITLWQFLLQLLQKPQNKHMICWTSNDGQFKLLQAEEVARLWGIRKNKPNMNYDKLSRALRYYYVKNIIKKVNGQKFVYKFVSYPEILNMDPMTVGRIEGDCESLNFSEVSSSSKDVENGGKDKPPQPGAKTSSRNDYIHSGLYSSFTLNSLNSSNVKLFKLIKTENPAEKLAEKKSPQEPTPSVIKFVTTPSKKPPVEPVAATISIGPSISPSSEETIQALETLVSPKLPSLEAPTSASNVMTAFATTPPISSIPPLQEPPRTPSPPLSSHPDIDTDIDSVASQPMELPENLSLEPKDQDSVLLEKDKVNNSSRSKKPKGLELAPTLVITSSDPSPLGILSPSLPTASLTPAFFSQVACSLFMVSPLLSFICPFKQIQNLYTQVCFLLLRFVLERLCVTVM
Particulars: protein: recombinant; tags: N-terminal GST; dsDNA, one strand shown. The essentials:
as §1

A further assay deals with T4, ETV2 (Homo sapiens, UniProt O00321 1-342).
T4 sequence: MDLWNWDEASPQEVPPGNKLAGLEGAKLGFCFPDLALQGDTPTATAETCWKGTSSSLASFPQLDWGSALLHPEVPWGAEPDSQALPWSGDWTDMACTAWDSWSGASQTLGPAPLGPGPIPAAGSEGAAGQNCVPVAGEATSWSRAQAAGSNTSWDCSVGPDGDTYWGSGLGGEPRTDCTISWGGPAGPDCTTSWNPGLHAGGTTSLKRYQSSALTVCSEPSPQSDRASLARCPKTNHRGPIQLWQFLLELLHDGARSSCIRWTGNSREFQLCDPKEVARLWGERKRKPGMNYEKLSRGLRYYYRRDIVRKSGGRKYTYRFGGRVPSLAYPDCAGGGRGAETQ
Conditions: protein: recombinant; tags: N-terminal GST; dsDNA, one strand shown. The essentials:
as §1

Another assay has as its target T5, ELF3 (Homo sapiens, UniProt P78545 1-371).
T5 sequence: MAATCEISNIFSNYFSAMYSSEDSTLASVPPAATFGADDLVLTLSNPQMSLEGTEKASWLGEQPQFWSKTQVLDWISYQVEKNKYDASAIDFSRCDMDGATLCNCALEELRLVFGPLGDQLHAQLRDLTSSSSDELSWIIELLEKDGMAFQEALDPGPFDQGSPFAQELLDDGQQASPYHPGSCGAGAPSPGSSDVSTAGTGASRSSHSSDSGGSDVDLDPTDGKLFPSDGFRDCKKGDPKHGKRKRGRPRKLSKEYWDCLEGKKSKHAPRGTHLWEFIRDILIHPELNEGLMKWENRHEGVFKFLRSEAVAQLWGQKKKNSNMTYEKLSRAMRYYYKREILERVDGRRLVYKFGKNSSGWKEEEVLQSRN
Particulars: protein: recombinant; tags: N-terminal GST; dsDNA, one strand shown. A digest of the protocol:
as §1

The next assay concerns the target CRX (Homo sapiens, UniProt O43186 1-299). Particulars: protein: recombinant; tags: N-terminal GST; dsDNA, one strand shown. The essentials:
as §1

A further assay addresses ETV1 (Homo sapiens, UniProt P50549 1-477). Particulars: protein: recombinant; tags: N-terminal GST; dsDNA, one strand shown. The essentials: as §1

ETV1, sequence (P50549 whole entry): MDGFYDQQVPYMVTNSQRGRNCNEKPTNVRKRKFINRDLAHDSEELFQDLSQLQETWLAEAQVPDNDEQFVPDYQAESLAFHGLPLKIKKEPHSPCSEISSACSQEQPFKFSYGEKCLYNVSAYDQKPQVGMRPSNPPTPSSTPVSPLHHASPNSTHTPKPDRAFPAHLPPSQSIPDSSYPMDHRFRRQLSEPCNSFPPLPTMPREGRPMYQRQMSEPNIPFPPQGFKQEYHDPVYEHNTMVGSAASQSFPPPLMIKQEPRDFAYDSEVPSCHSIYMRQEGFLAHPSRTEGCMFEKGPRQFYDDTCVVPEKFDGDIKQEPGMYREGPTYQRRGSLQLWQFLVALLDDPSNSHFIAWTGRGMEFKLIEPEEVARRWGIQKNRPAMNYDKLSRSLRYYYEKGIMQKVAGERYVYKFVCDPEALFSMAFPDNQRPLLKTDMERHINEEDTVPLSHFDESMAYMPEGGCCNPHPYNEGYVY
CRX, sequence (O43186 whole entry): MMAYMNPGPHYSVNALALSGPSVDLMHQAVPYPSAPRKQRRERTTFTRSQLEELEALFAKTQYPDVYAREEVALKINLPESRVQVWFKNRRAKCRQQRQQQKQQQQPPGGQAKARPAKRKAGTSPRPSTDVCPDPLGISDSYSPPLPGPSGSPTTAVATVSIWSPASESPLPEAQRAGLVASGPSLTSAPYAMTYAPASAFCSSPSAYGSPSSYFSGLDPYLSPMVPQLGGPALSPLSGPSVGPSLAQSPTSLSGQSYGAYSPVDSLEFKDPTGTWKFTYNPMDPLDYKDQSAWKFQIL

On to CATCTA, for which the binding signal in the assay with FEV is 1.14 fold enrichment (6-mer frequency, TF over GST control); with ETV5 it was 1.15 fold enrichment (6-mer frequency, TF over GST control); in the assay with HSF1, 1.47 fold enrichment (6-mer frequency, TF over GST control); in the assay with SPIC, 1.34 fold enrichment (6-mer frequency, TF over GST control); with ELF4, 1.17 fold enrichment (6-mer frequency, TF over GST control); with ELK4, 1.33 fold enrichment (6-mer frequency, TF over GST control). Besides, the binding signal with ETV2 was 1.1 fold enrichment (6-mer frequency, TF over GST control); with ELF3, 1.33 fold enrichment (6-mer frequency, TF over GST control); with CRX, 1.29 fold enrichment (6-mer frequency, TF over GST control); in the assay with ETV1, 1.16 fold enrichment (6-mer frequency, TF over GST control).

For the sequence TTTGCC, the binding signal in the assay with FEV was 1.26 fold enrichment (6-mer frequency, TF over GST control); with ETV5, 1.26 fold enrichment (6-mer frequency, TF over GST control); in the assay with HSF1, 1.24 fold enrichment (6-mer frequency, TF over GST control); with SPIC it was 1.31 fold enrichment (6-mer frequency, TF over GST control); with ELF4, 1.29 fold enrichment (6-mer frequency, TF over GST control); with ELK4, 1.37 fold enrichment (6-mer frequency, TF over GST control). Moreover, the binding signal was 1.29 fold enrichment (6-mer frequency, TF over GST control) in the assay with ETV2; 1.47 fold enrichment (6-mer frequency, TF over GST control) with ELF3; 1.32 fold enrichment (6-mer frequency, TF over GST control) with CRX; 1.33 fold enrichment (6-mer frequency, TF over GST control) with ETV1.

For the sequence TACTCC, the binding signal in the assay with FEV is 1.25 fold enrichment (6-mer frequency, TF over GST control); with ETV5, 1.27 fold enrichment (6-mer frequency, TF over GST control); with HSF1, 1.18 fold enrichment (6-mer frequency, TF over GST control); with SPIC, 1.23 fold enrichment (6-mer frequency, TF over GST control); in the assay with ELF4 it was 1.26 fold enrichment (6-mer frequency, TF over GST control); with ELK4, 1.19 fold enrichment (6-mer frequency, TF over GST control). The binding signal with ETV2 was 1.25 fold enrichment (6-mer frequency, TF over GST control); with ELF3 it was 1.11 fold enrichment (6-mer frequency, TF over GST control); with CRX it was 1.26 fold enrichment (6-mer frequency, TF over GST control); with ETV1, 1.24 fold enrichment (6-mer frequency, TF over GST control).

As for TCGACA, the binding signal with FEV is 1.3 fold enrichment (6-mer frequency, TF over GST control); in the assay with ETV5, 1.32 fold enrichment (6-mer frequency, TF over GST control); with HSF1, 1.38 fold enrichment (6-mer frequency, TF over GST control); in the assay with SPIC, 1.28 fold enrichment (6-mer frequency, TF over GST control); with ELF4, 1.43 fold enrichment (6-mer frequency, TF over GST control); with ELK4, 1.42 fold enrichment (6-mer frequency, TF over GST control). For the same sequence, the binding signal was 1.19 fold enrichment (6-mer frequency, TF over GST control) in the assay with ETV2; 1.23 fold enrichment (6-mer frequency, TF over GST control) with ELF3; 1.19 fold enrichment (6-mer frequency, TF over GST control) with CRX; 1.4 fold enrichment (6-mer frequency, TF over GST control) with ETV1.

Consider TCGACT, for which the binding signal was 1.42 fold enrichment (6-mer frequency, TF over GST control) with FEV; 1.35 fold enrichment (6-mer frequency, TF over GST control) with ETV5; 1.57 fold enrichment (6-mer frequency, TF over GST control) in the assay with HSF1; 1.41 fold enrichment (6-mer frequency, TF over GST control) in the assay with SPIC; 1.51 fold enrichment (6-mer frequency, TF over GST control) in the assay with ELF4; 1.52 fold enrichment (6-mer frequency, TF over GST control) with ELK4. The binding signal with ETV2 is 1.33 fold enrichment (6-mer frequency, TF over GST control); with ELF3, 1.49 fold enrichment (6-mer frequency, TF over GST control); with CRX, 1.36 fold enrichment (6-mer frequency, TF over GST control); in the assay with ETV1 it was 1.38 fold enrichment (6-mer frequency, TF over GST control).

Consider TTTAAG, for which the binding signal was 1.31 fold enrichment (6-mer frequency, TF over GST control) with FEV; 1.34 fold enrichment (6-mer frequency, TF over GST control) with ETV5; 1.87 fold enrichment (6-mer frequency, TF over GST control) in the assay with HSF1; 1.47 fold enrichment (6-mer frequency, TF over GST control) with SPIC; 1.29 fold enrichment (6-mer frequency, TF over GST control) with ELF4; 1.22 fold enrichment (6-mer frequency, TF over GST control) with ELK4. Moreover, the binding signal with ETV2 is 1.38 fold enrichment (6-mer frequency, TF over GST control); with ELF3 it was 1.28 fold enrichment (6-mer frequency, TF over GST control); in the assay with CRX, 2.81 fold enrichment (6-mer frequency, TF over GST control); with ETV1, 1.28 fold enrichment (6-mer frequency, TF over GST control).

For TATGTA, the binding signal with FEV was 1.28 fold enrichment (6-mer frequency, TF over GST control); in the assay with ETV5, 1.25 fold enrichment (6-mer frequency, TF over GST control); with HSF1, 1.28 fold enrichment (6-mer frequency, TF over GST control); in the assay with SPIC, 1.26 fold enrichment (6-mer frequency, TF over GST control); in the assay with ELF4, 1.38 fold enrichment (6-mer frequency, TF over GST control); with ELK4, 1.39 fold enrichment (6-mer frequency, TF over GST control). Moreover, the binding signal was 1.23 fold enrichment (6-mer frequency, TF over GST control) with ETV2; 1.52 fold enrichment (6-mer frequency, TF over GST control) in the assay with ELF3; 1.51 fold enrichment (6-mer frequency, TF over GST control) in the assay with CRX; 1.3 fold enrichment (6-mer frequency, TF over GST control) with ETV1.
